JMJD2A Tudor: JMJD2A Tudor domain (human) inhibition | O75164 | AlphaScreen JMJD2A-Tudor / H3K4me3 peptide binding | Potency, µM (series often up to 114 µM), most hits filed as inhibitors | actives 4.4% (n = 390,000); also: nearly all actives have a fitted effect of over 50% in size
BAZ2B block: inhibitors of human BAZ2B bromodomain. Q9UIF8. AlphaScreen BAZ2B-H3K14Ac peptide displacement. Potency, µM (titrated, usually from 114 µM), most hits filed as inhibitors. actives 4.4% (n = 360,000); also: nearly all actives have a fitted effect of over 60% in size
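Compounds, titrated to a top concentration of 110 uM, were incubated 30 min at room temperature with preformed BAZ2B/acetyl-K14 H3 peptide complex (50 nM each). Proximity signal was measured by AlphaScreen after 20 min with beads.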
Sfp inh: inhibitors of Bacillus subtilis Sfp phosphopantetheinyl transferase; Q9F4F7; Potency, µM, usual class: inhibitors; actives 3.5% (n = 310,000); Biochemical Sfp PPTase activity, qHTS;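 also: the enzyme is Sfp with the accession as filed and its product quenches rhodamine fluorescence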
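Step 1, compound plus 15 nM Sfp-PPTase, 15 min, room temperature. Step 2, add rhodamine-CoA (5 uM) and BHQ-2-YbbR (12.5 uM). Step 3, read 525/598 nm fluorescence at 0 and 30 min.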
G9a inh: blocks human histone lysine methyltransferase G9a; actives 8.8% (n = 350,000); G9a H3K9 monomethylation, AlphaScreen, 2 h; Potency, µM (titrated, usually from 102 µM), most hits filed as inhibitors; Q96KQ7; AID 504332; also: nearly all actives have a fitted effect of over 75% in size
Target sequence (Q96KQ7 913-1193 limits assumed): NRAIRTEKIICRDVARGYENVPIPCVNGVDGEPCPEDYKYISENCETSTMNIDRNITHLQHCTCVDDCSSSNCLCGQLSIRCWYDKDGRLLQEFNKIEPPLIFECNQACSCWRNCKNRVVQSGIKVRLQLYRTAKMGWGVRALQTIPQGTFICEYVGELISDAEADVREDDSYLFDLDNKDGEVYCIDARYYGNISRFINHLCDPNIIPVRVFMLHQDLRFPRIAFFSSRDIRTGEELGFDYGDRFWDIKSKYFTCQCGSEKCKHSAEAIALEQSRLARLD
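AlphaScreen detection with an anti-monomethyl H3K9 antibody quantified product after a 2 h room-temperature reaction containing 500 nM biotinylated H3K9 peptide, 20 µM SAM and 20 nM enzyme, which had been preincubated 15 min with compound.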
HP1b chromo inh: inhibitors of HP1-beta chromodomain binding to methylated histone tails. AID 540317. Potency, µM (doses to about 114 µM), hits mostly inhibitors. AlphaScreen HP1-beta / biotin-H3K9me3 peptide binding. actives 0.56% (n = 390,000); also: nearly all actives have a fitted effect of over 70% in size
Target sequence (P83916 whole entry, looked up): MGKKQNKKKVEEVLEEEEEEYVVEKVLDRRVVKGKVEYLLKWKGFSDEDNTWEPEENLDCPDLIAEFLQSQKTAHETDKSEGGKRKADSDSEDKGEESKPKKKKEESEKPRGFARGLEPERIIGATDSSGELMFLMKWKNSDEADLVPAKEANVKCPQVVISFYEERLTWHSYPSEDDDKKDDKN
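AlphaScreen: HP1-beta (50 nM) preformed 30 min with biotin-H3(1-18)K9me3 peptide (50 nM) in PBS pH 7.4, 0.01% Tween-20. Compound added for 30 min at RT, then streptavidin donor/nickel chelate acceptor beads (10 ug/mL) for 30 min.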
Hits are given with their value; 0 = inactive; ? = inconclusive; - = no result shown; ! = not active in a repeat; [ ] = dose if it differs, or a comment. A selection: hits, their analogues and other compounds. The true share with any hit is near 12%. Calls follow the shape of the dose curve; as a rule, active = well fitted curve in the direction sought with a large enough effect; inconclusive = small, poorly fitted or top-dose-only effect, or another doubt; inactive = no such curve, though single readings can be large; an effect the other way counts as inactive or inconclusive.

SMILES | JMJD2A Tudor | BAZ2B block | Sfp inh | G9a inh | HP1b chromo inh
Cc1ccc(N(Cc2cc3ccc(C)cc3[nH]c2=O)C(=O)c2cccs2)cc1 | 0 | 0 | 0 | 0[12.7 µM] | 0
COc1ccc(Br)cc1[C@@H]1Nc2ccc(C(=O)O)cc2[C@@H]2C=CC[C@@H]21 | 0 | ? | - | ? | 0
Cc1cc(Br)ccc1NC(=O)CN(C)C(=O)Cn1c(=O)cnc2ccccc21 | 17.8µM | 79.4µM | 0 | - | ?
Cn1c(=O)[nH]c(=O)c2c1nc(N1CCCC1)n2CC(O)COc1ccccc1 (centres undefined) | 0 | 0 | 0 | 0 | 0
Cc1ccc(Cl)cc1-c1ccc(C=Nc2ccc(N3CCOCC3)cc2)o1 | 35µM | 28µM | ? | ? | ?
Cn1cnc2cc(NCc3ccccc3Cl)ccc21 | ? | 0 | 0 | 50µM | 0
Cc1cc(NC(=O)c2ccc3[nH]c(C)c(C)c3c2)ccn1 | 0 | 50µM | 0 | ? | 0
Cc1ccc(NC(=O)c2cccc(NC(=O)/C=C/c3ccco3)c2)cc1C | 0 | 0 | 0 | ? | 0
COc1ccc(-c2c(=O)n(OCc3ccccc3[N+](=O)[O-])c3ccccc3[n+]2[O-])c(OC)c1 | 0 | 0 | 0 | 44.7µM | 0
NC(=O)c1ccc(NC(=O)COC(=O)c2ccc(Cl)nc2)cc1 | 0 | 0 | - | 7.9µM | 0
Cc1ccc(OCCN2C(=O)C(=O)c3cc(C)ccc32)cc1 | 56µM | 35µM | 0 | 25µM | ?
COc1ccc(C(=O)ON=C2C=C(C)C(=O)C(C)=C2)cc1 | 0 | 0 | 0 | 0 | 0
Cc1ccc(CN(Cc2cc3cc4c(cc3[nH]c2=O)OCCO4)Cc2nnnn2Cc2ccco2)cc1 | 0 | 0 | 10µM | 13µM | 0
COc1ccc(Nc2nn(-c3ccc(OC(F)(F)F)cc3)nc2C(C)=O)cc1 | 0 | 0 | - | 0 | 0
CCN1CCN(c2ccc(S(=O)(=O)N3CCCCC3)cc2NC(=O)COc2ccc(Cl)c(C)c2)CC1 | ? | ? | ? | 0[12.7 µM] | 0
Cc1ccc(-c2[nH]c3ccccc3c2C(C[N+](=O)[O-])c2ccco2)cc1 (centres undefined) | ? | 0 | 0 | ? | 0
CNS(=O)(=O)c1ccc2c(c1)NC(=O)C1CCCN21 (centres undefined) | 0 | 0 | 0 | ? | 0
Cn1cnnc1SCC(=O)Nc1ccc(C#N)cc1 | 0 | 0 | - | 0 | 0
C=CCN=C1NN=C(c2cc(C)n(CCOC)c2C)CS1 | 0 | ? | 39.8µM | 0 | 0
COC(=O)c1ccccc1OCCCOc1ccc(C)cc1OC | - | 0 | ? | 0 | -
CC1=NN(C(=O)CSCc2ccccc2)C(O)(c2ccc(Cl)cc2)C1 (centres undefined) | 0 | 0 | 0 | 0 | 0
O=C(O)C(Cc1ccnc2ccccc12)=NO | 3.16µM | - | - | - | 0
CCCN1C(=O)S/C(=C/c2ccc(N3CCOCC3)o2)C1=O | 0 | ? | 1.3µM | 0[12.7 µM] | 0
Cc1nccn1CC(=O)O | 0 | 0 | 0 | 0 | 0
O=C1[C@@H]2[C@H](Cc3ccc(O)cc3)N[C@]3(C(=O)Nc4ccccc43)[C@@H]2C(=O)N1c1ccc(F)cc1 | - | 0 | 0 | ? | -
SMILES | JMJD2A Tudor | BAZ2B block | Sfp inh | G9a inh | HP1b chromo inh
COc1ccccc1Nc1nnc(SCC(=O)N2CC(=O)Nc3ccccc32)s1 | 0 | 0 | 0 | 50µM | 0
Cc1cc(C)n(C(C)CC(=O)NCc2ccccc2C)n1 (centres undefined) | 0 | 0 | - | 0 | 0
COc1ccccc1CNC(=O)Cn1cccc1C(=O)c1ccccc1 | 0 | 0 | 0 | 0 | 0
CC(=O)C1=C(C)NC(SCC(N)=O)=C(C#N)C1c1ccco1 (centres undefined) | 0 | ? | 89µM | ? | 0
N#CC1=C(N)Oc2n[nH]c(-c3ccccc3)c2C12C(=O)Nc1ccccc12 (centres undefined) | 0 | 0 | 0 | 0[12.7 µM] | 0
O=c1[nH]c(=O)n(CCCc2ccccc2)cc1-c1ccccc1 | 0 | - | - | - | 0
C=CC(C1=CC(=O)C(OC)=C(OC)C1=O)c1ccccc1 (centres undefined) | - | - | 1.78µM | - | -
CN1CCN(C(=O)c2c(O)c3cccc4c3n(c2=O)CCC4)CC1 | 0 | - | 0 | 14µM | 0
COc1cccc(N2C(=O)[C@H]3C(C(=O)c4cnccn4)=NN[C@H]3C2=O)c1 | 50µM | 50µM | 79µM | ? | 0
COC(=O)c1c(-c2cccs2)csc1NC(=O)CN1CCOCC1 | 0 | 0 | 0 | 0[12.7 µM] | 0
COc1ccc2c(c1)O[C@@H](c1ccc3c(c1)OCO3)[C@H](OC(=O)NS(=O)(=O)c1ccc(C)cc1)C2=O | - | - | 0 | - | -
CCN(CC)c1ccc(C(=O)OCC(=O)Nc2cccc(S(=O)(=O)NC3=NCCCCC3)c2)cc1 | 0 | 0 | 0 | 0 | 0
CCc1c(C)[nH]c2c1C(=O)C(CN1CCOCC1)CC2 (centres undefined) | 0 | - | - | 19µM! | 0
CCc1ccc(NC(=O)Cc2c(C(=O)O)n(C)c3ccccc23)cc1 | 0 | 28µM | 0 | ? | 0
COc1ccc(S(=O)(=O)N(C)C)cc1NC(=O)[C@H](Cc1ccccc1)N1C(=O)c2ccccc2C1=O | 0 | 0 | 0 | 50.1µM | 0
O=C(N/N=C\c1ccc([N+](=O)[O-])o1)C1COc2ccccc2O1 (centres undefined) | 0 | 0 | 0 | 56µM | 0
On1c(-c2ccc(Cl)cc2Cl)nc2ncccc21 | 0 | 0 | 0 | 0 | 0
CNc1nc(Cl)nc2c1ncn2CC(COC(=O)C(C)(C)C)COC(=O)C(C)(C)C | - | - | 0 | - | -
CC1CN(CCCCOc2ccc(Cl)c3ccccc23)CC(C)O1 (centres undefined) | 11µM | ? | 79µM | - | 0
N#CCCN(NC(=O)OCc1ccccc1)C(=O)OCc1ccccc1 | 0 | - | - | - | 0
COC(=O)C1=C(C)N(c2ccccc2)/C(=C/c2ccco2)C1=O | 0 | 0 | 0 | - | 0
C/C=C\C=C/C(=O)Nc1cccc(C2=NOC3(C2)C[C@@H](C(N)=O)N(C(=O)c2ccccc2)C3)c1 (some centres undefined) | - | 0 | 11.2µM | ? | -
O=C(N/N=C/c1ccoc1)c1ccc(Cl)cc1 | 0 | 0 | 50µM | 45µM | 0
Cc1occc1-c1nnc(SCc2cc(=O)n3cc(Br)ccc3n2)n1C | ? | 56.2µM | 0 | 0 | 0
CCOc1cc(/C=C2/SC(=S)NC2=O)ccc1OC(=O)c1ccco1 | ? | 40µM | 40µM | 13µM | ?
SMILES | JMJD2A Tudor | BAZ2B block | Sfp inh | G9a inh | HP1b chromo inh
Cc1ncoc1C(=O)Nc1ncc([N+](=O)[O-])s1 | 40µM | ? | 0 | 4.5µM | ?
CCc1cccc(-n2nnc(-c3nc(-c4cccs4)no3)c2N)c1 | 0 | 0 | - | 0 | 0
CC(=O)c1ccc(N2CCN(C(=O)C3CCN(S(=O)(=O)c4ccc(F)cc4)CC3)CC2)cc1 | 0 | 0 | - | 0[2.33 µM] | 0
CCCN1CCC(=O)N([C@H](CO)CC(C)C)CC1 | 0 | 0 | 0 | 31.6µM | 0
COCCCNC(=O)c1sc2nc3n(c(=O)c2c1C)CCC3 | 0 | 0 | - | 0 | 0
Cc1nc(SC(C)C(=O)c2c(N)n(C)c(=O)n(C)c2=O)c2c(C)c(C)sc2n1 (centres undefined) | ? | 0 | - | 7.1µM | 0
CC(C)OCCCNC(=O)CCCn1c(SCC(=O)c2ccc(Br)cc2)nc2c(sc3ccccc32)c1=O | 0 | 0 | - | 0 | 0
Cc1cc(NC(=O)CSc2nnc(-c3ccccc3)n2Cc2ccco2)no1 | 0 | 0 | 0 | 0 | 0
O=C(c1ccccc1)N1CCCCC1CCN1CCCCC1 (centres undefined) | 0 | 0 | - | 0 | 0
CC(C)N(C(=O)CSc1nnc(C2CC2)n1C1CC1)c1ccccc1 | 0 | 0 | - | 50µM | 0

Bioassay records (PubChem BioAssay)
